Compound activity (PubChem)
Only some compounds are listed: those with a hit (about 3.8% of all), similar ones and a draw of the others.
S2 tox: reduces viability in counter-screen for ATXN expression inhibitors | S2 cells (HEK-293 line with an ATXN2-luciferase reporter) viability, CellTiter-Fluor protease fluorescence, 24 h | Potency, µM (series often up to 56.7 µM), actives largely listed as cytotoxic | 0.49% of 400,000 active; also: nearly all actives have a fitted effect of over 40% in size
TGFb inhibitor: inhibitors of TGF-b signaling | 1.2% of 410,000 active | HepG2 CAGA-GFP TGF-b/SMAD3 reporter, GFP fluorescence, 18 h; TGF-beta stimulated, 500 pg/mL final | Potency, µM (top dose mostly 46.1 µM), inactives show at the top dose activity, negative = inhibition, most hits filed as inhibitors; also: % is scaled to controls: 0 for no effect and ±100 for the full control effect; nearly all actives have a fitted effect of over 65% in size
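Cell-based qHTS in HEPG2 carrying a CAGA-GFP Smad reporter; compounds added before 500 pg/mL final TGF-beta, 18 h incubation at 37 degrees C, GFP fluorescence quantified per cell by imaging cytometry.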
HT1080NT lethal: kills 2HG-producing HT-1080-NT fibrosarcoma cells; Potency, µM (doses to about 46.1 µM), for the others: top-dose activity, negative = less viability, actives largely listed as cytotoxic; AID 686970; 1.6% of 360,000 active; HT-1080-NT fibrosarcoma viability, CellTiter-Glo ATP luminescence, 48 h;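 also: NT is the 2HG producing partner of a matched IDH1 knockdown line; 0% = DMSO-treated cells and -100% = media-only wells without cells; nearly all actives have a fitted effect of over 55% in size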
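Viability of the 2HG-overproducing fibrosarcoma line after 48 hours of compound exposure at 37 degrees C was determined by luminescence with CellTiter-Glo, and concentration-effect curves were then fitted and categorized.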
ATXN2 expr inh: inhibitors of ATXN2 expression. HEK-293 ATXN2-luciferase reporter, luminescence, 24 h. Potency, µM (series often up to 57 µM), for inactives: at the highest dose activity change, negative = inhibition, hits mostly inhibitors. 0.72% of 360,000 active. AID 1745845; also: % is scaled to controls: 0 for no effect and ±100 for the full control effect; nearly all actives have a fitted effect of over 55% in size
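ATXN2-luciferase reporter cells (luciferase flanked by upstream and downstream ATXN2 gene portions) were treated 24 h at 37 °C with compounds at up to 57 uM. SteadyGlo luminescence gave expression; GF-AFC fluorescence gave viability.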
HepG2 tox: kills HepG2 cells in TGF-b inhibitor counter-screen; HepG2 CAGA-GFP viability, ATP luminescence, 18 h; Potency, µM (highest dose often 46.1 µM), without a hit: at the top dose activity change, negative = cytotoxicity, usual class: cytotoxic; 0.76% of 410,000 active
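CellTiter-Glo luminescence gave cytotoxicity after 18 hours at 37 degrees C. The cells were HepG2 CAGA-GFP in 1% FBS DMEM, stimulated with 500 pg/mL TGF-beta after compound addition. %Activity was normalised to no-cell wells (complete cell-killing) and DMSO (no toxicity), and curves were fitted and classified.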
HT1080 IDH1KD tx: kills HT-1080 cells with IDH1 knockdown | Potency, µM (series often up to 46.1 µM), for inactives: at the top dose activity, negative = toxicity, actives largely listed as cytotoxic | HT-1080 IDH1 knockdown viability, ATP luminescence, 48 h | AID 686971 | 2% of 360,000 active;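 also: 0% = DMSO wells and -100% = cell-free medium wells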
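Luminescent ATP read-out (CellTiter-Glo, 10 min at room temperature) after 48 h compound exposure at 37 °C gave viability of IDH1-knockdown HT-1080 cells. Activity was normalised to DMSO and cell-free wells, then fitted as concentration-response curves.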
Active calls of the source: *; i = inactive; ? = inconclusive; · = no result given; ! = a repeat was not active; [ ] = dose if it differs, or a comment. Calls follow the shape of the dose curve; as a rule, active = well fitted curve in the direction sought with a large enough effect; inconclusive = small, poorly fitted or top-dose-only effect, or another doubt; inactive = no such curve, though single readings can be large; an effect the other way counts as inactive or inconclusive. Potency is read from the fitted curve at half-maximal effect.

SMILES	S2 tox	TGFb inhibitor	HT1080NT lethal	ATXN2 expr inh	HepG2 tox	HT1080 IDH1KD tx
CC(C)NC(=O)Cn1c(=O)nc(-c2ccccc2)c2ccccc21	·	1%	·	·	4%	·
CCN(C(=O)CSc1nc2ccccc2n1CC(=O)Nc1ccccc1C)c1ccccc1	i	-10%	·	-9%	-13%	·
CC1(C(=O)Nc2cccc(OC(F)(F)F)c2)Cc2c(-c3cccc(C(F)(F)F)c3)ccnc2O1 (stereo not drawn)	i	?	?	-9%	-23%	?
O=S(=O)(/C=C/C=C/S(=O)(=O)c1ccccc1)c1ccccc1	7.5µM*	3.5µM*	?	?	-80%	1.3µM*
O=c1c2ccccc2sn1-c1cc(S(=O)(=O)N2CCOCC2)ccc1N1CCOCC1	i	11µM*!	?	-14%	-94%	?
O=C1NC(=O)/C(=C/c2cccc3ccccc23)S1	i	-10%	-10%	31%	-19%	-9%
Cc1ccc(Cl)cc1N1CCN(C(=O)CCCn2c(=O)[nH]c3ccc(Br)cc3c2=O)CC1	?	11µM*	·	?	-36%	·
Cc1cc(C)c2cc(CN(CCN3CCCC3)C(=O)Nc3ccc(F)cc3)c(=O)[nH]c2c1	i	?	?	-20%	-37%	18µM*
CCCCCc1ccc(OCCCC[n+]2cccc(C)c2)c(CCCCC)c1	?	?	4.1µM*	10µM*	-101%	4.1µM*
COc1ccc(-c2noc(C3CCCN(C(=O)c4ccc(C)cc4)C3)n2)cc1 (stereo not drawn)	i	?	?	-19%	12%	16µM*
CN1/C(=C/C(=O)c2nc(S(C)(=O)=O)ncc2Cl)C(C)(C)c2ccccc21	·	?	?	?	-122%	4.6µM*
Cc1cccc(-n2c(O)c(/C=N/NC(=O)c3ccccc3Cl)c3ccccc3c2=O)n1	i	14%	-23%	-14%	-1%	?
COc1ccc(-c2sc3ccc(N4CCOCC4)cc3c2C#CC2(O)CCCCC2)cc1	?	?	21µM*	7%	-31%	?
CCOC(=O)c1nnc(-c2ccc(C)cc2)nc1Oc1ccc(Cl)cc1Cl	i	?	-28%	-9%	-5%	-18%
Cc1ccc(-c2ccnc(-n3ncc(C(=O)NCCN4CCOCC4)c3C3CC3)n2)o1	i	·	·	·	·	·
O=C(c1cccnc1)C1CCCN(Cc2ccc3c(c2)CN(C(=O)c2ccc4[nH]ccc4c2)CCO3)C1 (stereo not drawn)	i	·	·	·	·	·
Cc1cc(/C=N/n2cnnc2)c(C)n1-c1ccc(OCc2ccc(Cl)cc2Cl)cc1	i	8.9µM*	23µM*	16µM*	-74%	-24%[9.24 µM]
COc1ccc(C2CC(=O)N(Cc3ccccc3)c3c2c(C)nn3-c2nc(C)cc(C)n2)c(OC)c1 (stereo not drawn)	i	-26%	·	-1%	-5%	·
Cc1ccc2[nH]cc(C(=O)CCl)c2c1	?	?	16µM*	?	-105%	21µM*
CCC(CC)[C@H](NC(C)=O)[C@@H]1[C@H](O)[C@@H](C(=O)O)C[C@@H]1N=C(N)N	·	·	·	3%	·	·
CCCC(O)(c1ccc(Cl)cc1)C(CN1CCOCC1)c1ccccc1 (stereo not drawn)	?	13µM*	13%	-15%	-71%	3%
CCOC(=O)C1CCN(C(=O)Cn2nc(CC)n3c(cc4occc43)c2=O)CC1	i	?	·	7%	-3%	·
CC(C)c1ccc(C(C)NC(=S)NC2CCCCC2)cc1 (stereo not drawn)	i	?	-3%	-38%	-17%	-1%
Cc1ccnn1CC(=O)N/N=C/c1cccs1	i	1%	25%	-6%	-13%	18%
CC(=O)N1CCc2cc(S(=O)(=O)NCCC3=CCCCC3)ccc21	i	-18%	-9%	?	-4%	21µM*
SMILES	S2 tox	TGFb inhibitor	HT1080NT lethal	ATXN2 expr inh	HepG2 tox	HT1080 IDH1KD tx
COc1cc(NC(=O)Cn2c(=O)oc3cc(S(=O)(=O)N4CCCCCC4)ccc32)cc(OC)c1	·	?	·	·	-14%	·
O=C(/C=C/c1ccco1)Oc1cc(Br)cc(/C=N/NC(=O)c2ccccc2O)c1	i	10µM*	?	?	-61%	1.8µM*
CC(C)Nc1nc(Cl)nc(N(C#N)CN2C(=O)c3ccccc3C2=O)n1	?	0%	?	?	-11%	18µM*
CCCC(C(=O)NCCC(C)C)N(Cc1ccc(OC)cc1)C(=O)c1snc(C(N)=O)c1N (stereo not drawn)	24µM*	0%	2%	15%	-18%	-3%
O=C(C[n+]1cccc(Cl)c1)c1ccc(F)cc1	·	-7%	·	·	-7%	·
CCCCCCC[C@@H](C/C=C/CCC(=O)O)OC	?	-1%	1%	-10%	-27%	-3%
CC(C)(C)NC(=O)C(c1ccncc1)n1c(-c2ccc(C(F)(F)F)cc2)nc2ccccc21 (stereo not drawn)	·	·	?	·	·	21µM*
CC(=O)N1N=C(c2cccc(NS(=O)(=O)c3ccc(C)cc3)c2)CC1c1ccco1 (stereo not drawn)	i	-15%	-4%	13%	-5%	?
Cc1ccccc1C(=O)N1CCN(CCc2ccccn2)CC1	i	4%	·	-10%	-1%	·
COc1cc(/C=C2\SC(=S)N(CCC(=O)Nc3cccc(O)c3)C2=O)cc(OC)c1OC	?	13µM*	?	-25%	-36%	?
CCCCN(CC)CCNC(=O)c1cc2c(=O)n(CC)c3ccccc3c2s1	i	10%	-8%	-14%	13µM*!	3%
CCN(C(=O)Cn1ncc2c(=O)oc3ccc(C)cc3c21)c1cc(OC)ccc1OC	·	-16%	·	·	-4%	·
COc1ccc(/C=N/NC(=O)c2ccc3ccccc3c2)cc1OS(=O)(=O)c1ccc(NC(C)=O)cc1	i	?	6.3µM*	-24%	-3%	?
COc1ccc(/C=C2\Sc3ccc(C(=O)NC4CC4)cc3N(C)C2=O)cc1OC	?	2%	-27%	·	-17%	0%
CC(=O)N1CCc2c(sc3nc(SCC(C)C)n(-c4ccc(C)c(Cl)c4)c(=O)c23)C1	·	?	·	?	11µM*	·
CC1=C(/C=C/C(C)=C/C=C/C(C)=C/C(=O)Nc2ccc(O)cc2)C(C)(C)CCC1	28µM*	?	15µM*	20µM*!	-105%	16µM*
Nc1ccc(C(=O)OCC(=O)N2c3ccccc3Sc3ccccc32)cc1[N+](=O)[O-]	i	?	-3%	17%	-31%	-13%
Cc1ccc2c(c1)CN(CCNC(=O)c1ccc3nc(C)[nH]c3c1)CC(C)O2 (stereo not drawn)	i	·	·	·	·	·
COc1ccc(NC(=O)c2nc(S(=O)(=O)Cc3cccc(C)c3)ncc2Cl)c(OC)c1	i	38%	5%	·	0%	?
O=C(Nc1ccccc1)c1cn2ccccc2n1	i	2%	?	11µM*	-44%	?
COc1ccc([C@@H]2CC(=O)c3c(O)cc(O)cc3O2)cc1O	i	1%	49%	61%	18%	19%
